Screens (PubChem BioAssay)
Most compounds without a hit are left out; they make up all but 11% or so of the library.
PNC inhibitor – perinucleolar compartment assembly inhibition. PC3M PTB-GFP, PNC prevalence imaging, 16 h; hits give low values. activity change (PNC), negative = inhibition, % at 10 µM. hit rate 3.1% among 140,000;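 active = readout at or below -70, meaning at least 70% loss of cells showing the perinucleolar compartment, a nuclear body marking cancer cells; inconclusive = readout between -30 and a set limit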;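 also: plate controls were DMSO wells for no effect and camptothecin positive control wells for full effect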
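PC3M cells stably expressing PTB-GFP, 750–1000 cells/well, treated 16 h at 37 °C with compound (23 nl of library stock), in duplicate. After paraformaldehyde fixation and Hoechst stain, imaged at 20x; PNC prevalence scored by image analysis.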
ALDH1A1 inh – inhibitors of human aldehyde dehydrogenase 1A1 | P00352 | Purified ALDH1A1, NADH fluorescence, propionaldehyde substrate | Potency, µM (titrated, usually from 75.3 µM), for the others: top-dose activity, negative = inhibition, actives largely listed as inhibitors | hit rate 7.3% among 220,000;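 also: potency is read from the fitted curve at half-maximal effect; plate controls were no enzyme wells and a reference inhibitor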
Target sequence (P00352 whole entry, looked up): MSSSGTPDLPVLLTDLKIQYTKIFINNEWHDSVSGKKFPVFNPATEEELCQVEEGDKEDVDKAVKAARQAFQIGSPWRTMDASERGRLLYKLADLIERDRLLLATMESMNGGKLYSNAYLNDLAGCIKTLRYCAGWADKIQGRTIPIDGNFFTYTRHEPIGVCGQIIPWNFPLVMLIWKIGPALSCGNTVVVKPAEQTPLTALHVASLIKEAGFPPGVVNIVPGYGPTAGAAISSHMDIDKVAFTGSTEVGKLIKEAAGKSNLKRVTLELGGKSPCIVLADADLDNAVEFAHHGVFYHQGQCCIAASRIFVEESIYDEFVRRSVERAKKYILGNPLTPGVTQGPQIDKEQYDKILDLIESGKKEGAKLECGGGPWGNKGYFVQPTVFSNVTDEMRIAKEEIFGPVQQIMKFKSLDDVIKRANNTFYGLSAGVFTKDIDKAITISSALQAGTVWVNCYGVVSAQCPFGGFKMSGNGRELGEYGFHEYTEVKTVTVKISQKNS
IMPase Li inh – membrane-permeable IMPase blocker, potentiated with lithium | CHO-M1 cells, IP1 TR-FRET (IP-One), carbachol + lithium | Potency, µM (titrated, usually from 59.4 µM), without a hit: top-dose activity, negative = IMPase inhibition, most hits filed as inhibitors | hit rate 0.35% among 210,000; active = well fitted inhibition curve with a large enough effect; inconclusive = small, poorly fitted or top-dose-only effect; inactive = no such curve, though single readings can be large or run the other way;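 also: IP1 builds up when IMPase is blocked and the TR-FRET signal falls; potency is read from the fitted curve at half-maximal effect; plate controls were basal vehicle for no effect and high inhibitor control for full effect; nearly all actives have a fitted effect of over 50% in size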
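Steps: plate 2000 CHO-M1 cells per well and culture 16–30 h; add compound and lithium; incubate 30 min, 37C; add d2-IP1 tracer and Eu cryptate anti-IP1 antibody in lysis buffer; read after 10 min at room temperature.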
IMPase cell inh – cell-permeable inhibitors of inositol monophosphatase (IMPase); AID 901; 120,000 tested, under 10 active; P97697; CHO-M1 cells, IP1 accumulation, HTRF TR-FRET ratio; inhibition (IP1 accumulation), % at 46.1 µM; active = well fitted curve in the direction sought with a large enough effect in the signal ratio, not every such curve was filed as active; inconclusive = small, poorly fitted or top-dose-only effect, or a change in a side signal; inactive = no such curve, though single readings can be large or run the other way; the % refers to the signal ratio;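 also: cells stimulated with carbachol in lithium chloride buffer; plate controls were DMSO basal wells for no effect and reference inhibitor wells for full effect; higher means more IMPase inhibition seen as more IP1 and lower FRET ratio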
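CHO-M1 cells (CHO stably expressing M1 receptor), compound up to 46 uM final, stimulated with carbachol (50 uM as added) in buffer with 50mM LiCl, pH 7.4, 30 min at 37C. Cytosolic IP1 read by TR-FRET; AC50 from Hill fits.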
HPGD block – HPGD (human) dehydrogenase inhibition; purified HPGD, NADH fluorescence kinetic, PGE2 substrate; Potency, µM, for the others: at the top dose activity change, negative = inhibition, actives largely listed as inhibitors; P15428; AID 894; hit rate 4.3% among 150,000; also: potency is read from the fitted curve at half-maximal effect
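NADH formation kinetics: reaction with 30 uM PGE2 and 1 mM NAD+ (final), 20 nM enzyme, Tris-HCl pH 8 with Tween 20, after 15 min compound preincubation at room temperature. Fluorescence change, last versus first of five reads.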
Active calls of the source: *; ? = inconclusive; . = no result given; [ ] = dose if it differs, or a comment. Unless noted, calls follow the shape of the dose curve; as a rule, active = well fitted inhibition curve with a large enough effect (not every such curve was filed as active); inconclusive = small, poorly fitted or top-dose-only effect, or another doubt; inactive = no such curve, though single readings can be large or run the other way. Unless noted, % is scaled to controls: 0 for no effect and ±100 for the full control effect.

SMILES	PNC inhibitor	ALDH1A1 inh	IMPase Li inh	IMPase cell inh	HPGD block
COc1cc(/C=N/NC(=O)c2sc(N)c(C#N)c2C)cc(Br)c1O	-2	13µM*	17%[38.3 µM]	12	-20%
Cc1ccn2c(Nc3ccccc3C)c(-c3ccncc3)nc2c1	-15	?	6%	6	-19%
CC/C=C\C/C=C\C/C=C\C/C=C\C/C=C\C/C=C\CCC(=O)O	.	22µM*	-7%	.	-7%
Cc1ccc(OC(=O)c2ccc(N3CCOCC3)c([N+](=O)[O-])c2)cc1	?	7.1µM*	-7%[38.3 µM]	3	?
Cc1ccc(S(=O)(=O)NC(CC(=O)NC2CCCC2)c2ccco2)cc1 (centres undefined)	2	14µM*	39%[38.3 µM]	-10[1.84 µM]	-7%
NNS(=O)(=O)c1ccc(Cc2ncc(C(F)(F)F)cc2Cl)s1	?	3.2µM*	15%[38.3 µM]	-5	-12%
CCn1cc(C(=O)Nc2ccccc2)c(=O)c2ccc(C)nc21	.	2%	9%	.	.
O=C1CSc2ccc(C(=O)Nc3cccc(S(=O)(=O)Nc4ccc(Br)cc4)c3)cc2N1	.	10µM*	13%	.	.
CCOC(=O)c1c(N)sc(C(=O)N2CCOCC2)c1C	-100*	3%	1%	3	-25%
COc1ccccc1-c1nc2n(n1)C(c1ccccc1Cl)C(C(=O)Nc1cccnc1)=C(C)N2 (centres undefined)	.	.	.	4	.
Cc1[nH]ccc(=O)c1OCc1ccc(Cl)cc1	-124*	10%	19%[38.3 µM]	?	-13%
Cc1[nH]nc2c1C(c1ccc(-c3ccccc3C#N)o1)C(C#N)=C(N)O2 (centres undefined)	-29	11µM*	.	6	.
CCOCCCNC(=O)/C(C#N)=C/c1cc(C)c(O)c(C)c1	.	10µM*	8%	.	.
CC(C)C(=O)c1cn(CC(=O)NCc2ccc3c(c2)OCO3)c2ccccc12	210	?	?	-3	-17%
CC(=O)NC1(c2ccccc2)CCN(CC(=O)N2CCC(C)CC2)CC1	.	-7%	18%	.	.
CN1C(=O)C(=O)N(CC(=O)N2CCc3ccccc32)C1=O	20	-3%	17%[38.3 µM]	-14	-20%
Cc1ccc(Cn2c(O)c(N=NC(=S)Nc3ccccc3F)c3cc(S(=O)(=O)N4CCOCC4)ccc32)cc1	.	?	-5%	.	.
N#C/C(=N\Nc1ccc(S(=O)(=O)N2CCc3ccccc32)cc1)C(N)=S	.	6.3µM*	11%	.	.
CCCC(=O)Nc1ccc2nc(SCC(=O)Nc3nccs3)sc2c1	?	0%	-2%	16	-12%
CCOC(=O)c1sc2nc3c(cc2c1N)COC(C)(C)C3	-20	?	-7%	.	-19%
Cc1cc(C)nc(SC(C)CNS(=O)(=O)c2ccccc2)n1 (centres undefined)	.	-5%	0%	.	.
COc1ccccc1C1C2=C(N=c3s/c(=C/c4cccc(OCC(=O)O)c4)c(=O)n31)c1ccccc1CC2 (centres undefined)	170	?	14%	.	28µM*
COc1ccc(CCn2c3c(c(=O)[nH]c2=O)C(NC(=O)c2ccccc2F)(C(F)(F)F)C(=O)N3)cc1OC (centres undefined)	.	.	.	-14	.
O=C1c2cccc3c(O)ccc(c23)C(=O)N1Cc1ccccc1	-90*	-8%	-2%[38.3 µM]	-11	-29%
O=C(N/N=C(\c1ccccc1)c1ccccn1)c1cccc([N+](=O)[O-])c1	.	18µM*	0%	.	.
SMILES	PNC inhibitor	ALDH1A1 inh	IMPase Li inh	IMPase cell inh	HPGD block
CC(C)N=C1NN=C(c2ccc(F)cc2)CS1	.	?	4%	.	.
CCOC(=O)CSc1ncc(-c2ccc([N+](=O)[O-])cc2)[nH]1	3	-1%	4%	.	-9%
C[C@H]1[C@H](C)CC[C@]2(C(=O)O)CC[C@]3(C)C(=CC[C@H]4[C@]3(C)C[C@@H](O)C3[C@](C)(CO)[C@H](O)[C@@H](O)C[C@]34C)[C@H]12 (some centres undefined)	.	-10%[13.5 µM]	-1%	.	-3%
Oc1ccc(C(=S)N2CCCCC2)cc1	?	22µM*	6%[38.3 µM]	-2	?
COc1cnc(SCc2ccc(Cl)cc2Cl)nc1Cl	17	7.1µM*	-7%[38.3 µM]	7	18µM*
Cc1cc[n+](-c2[nH]c(=O)sc2/C=N/N=C(\[O-])c2ccccc2)cc1	.	13µM*	.	.	.
CC(O)C1CCC2C3CC[C@H]4CC(O)CCC4(C)C3CC3(OCCO3)C12C (some centres undefined)	23	?	4%[38.3 µM]	-5	-4%
COc1cc(C(=O)NC2CCN(Cc3nnnn3Cc3cccs3)CC2)cc(OC)c1OC	-16	8.9µM*	46%[38.3 µM]	8	-7%
COc1cc(C(=O)O)ccc1O	12	5%	2%	.	-7%
CC1(C)CC(=O)c2sc(NC(=O)c3ccccc3)nc2C1	.	2.8µM*	-11%	.	.
Cc1ccc(NC(=O)CC2Sc3ccccc3NC2=O)c(Br)c1 (centres undefined)	.	.	.	8	.
Cc1onc(-c2c(F)cccc2Cl)c1C(=O)NC(=S)NC1CCS(=O)(=O)C1 (centres undefined)	4	10%	0%	.	1%
CCCCNC(=O)COC(=O)c1ccc(F)cc1Cl	.	2%	-8%	.	.
CCCCC(CC)COP(=O)(OCC(CC)CCCC)OCC(CC)CCCC (centres undefined)	.	-4%	7%	.	-5%
N#Cc1c(-n2ncnc2-c2ccc(F)cc2)sc2c1CCCCC2	.	.	.	-10	.
COc1cc(C(=O)NC(=S)Nc2ccc3c(c2)C(=O)N(C)C3=O)cc(OC)c1OC	9	1µM*	-7%	.	-4%
CN(C)/C=C/C(=C\C(=O)C(F)(F)F)Nc1ccc(C(F)(F)F)cc1	.	8%	10%	.	.
CC(C(=O)OCC(=O)c1ccc([N+](=O)[O-])cc1)N1C(=O)C2C3CCC(C3)C2C1=O (centres undefined)	.	3.2µM*	25%	.	.
CC(C)Cc1csc(NC(=O)c2ccc(Cl)cc2)c1C(=O)O	-9	25%	13%	14	18µM*
COCCn1c(=O)c(-c2ccc(Cl)cc2)nc2cnc(Nc3ccccc3)nc21	.	?	-4%	.	.
CCOC(=O)/C(C#N)=C/c1cc(C)n(-c2ccccc2)c1C	25	11µM*	6%[38.3 µM]	12	-23%
Cc1[nH][nH]c(=O)c1C(c1ccc(-c2ccc(F)cc2)o1)c1c(C)[nH][nH]c1=O	.	25µM*	12%	.	.
CCCN1C(=O)c2cc(C(=O)Nc3ccc(OC)c(OC)c3)ccc2C1Nc1ccc(OC)c(OC)c1 (centres undefined)	.	?	10%	.	.
C=CCSC1=N/C(=C\C=C\c2ccco2)C(=O)S1	24	20µM*	5%[38.3 µM]	6	-23%
O=C(CCC(=O)Nc1ccc(F)cc1)N/N=C/c1c[nH]c2ccccc12	.	6%	0%	.	.
